This passage reports sensor-assay potency score (higher = more potent) results from the OligoGym collection.
Further: reference of the scale not given here.

One assay has as its target ZNF20. Description: pooled miR-30 sensor sort-seq; sequence = guide strand. To be noted: shRNA.
TTTCACATGGTGTTATTCCAGG returned a sensor-assay potency score (higher = more potent) of -0.755.

In turn, TTTCTCTCCACTGTGCGTCCTT showed a sensor-assay potency score (higher = more potent) of -0.157.

As for TTCTATATGGATTCTCTCCATA, the sensor-assay potency score (higher = more potent) was -1.01.

Consider TAAGACTTAGATTTCTCCTGGG, for which the sensor-assay potency score (higher = more potent) turned out to be 0.935.

Turning to TTGTATTACGAAACCATCCAAG, the sensor-assay potency score (higher = more potent) is -0.687.

TGAAGTTGTGAAGCACATCTAA registered a sensor-assay potency score (higher = more potent) of -0.501.

In turn, TATTAAGAGATGAATGACCCGT yielded a sensor-assay potency score (higher = more potent) of -0.0204.

For the sequence TTTCTCTTTAGTGCAAGCTTTA, the sensor-assay potency score (higher = more potent) is -0.882.

Consider TTCAATGTTCTGAACTTTCCAT, for which the sensor-assay potency score (higher = more potent) is -0.266.

TTTCTGTACATTCTTTACCATC gave a sensor-assay potency score (higher = more potent) of -1.72.

TAGTGCAAGCTTTATCATGTGA came in with a sensor-assay potency score (higher = more potent) of -0.356.

With TACCACAGTGCTTACATTCATA, the sensor-assay potency score (higher = more potent) is -0.662.

In another assay the target is ZNF213. The description is as above. To be noted: shRNA.
With TGTAGGTCCTCCACCAAGGCGA, the sensor-assay potency score (higher = more potent) is -0.787.

In turn, TAATACTCTTCTGTTGCCCTTT came in with a sensor-assay potency score (higher = more potent) of 0.353.

Sequence TTTCACTGGCTGCTTCTGTAGG gave a sensor-assay potency score (higher = more potent) of -0.917.

Turning to TCACTTTGGCCTTTGAGCCCAA, the sensor-assay potency score (higher = more potent) was -0.58.

In turn, TTCTGTAGGTCCTCCACCAAGG showed a sensor-assay potency score (higher = more potent) of -1.39.

In turn, TTCGGAATCCCTGCCATCCTCA yielded a sensor-assay potency score (higher = more potent) of -0.738.

The sequence TGTCTGGCCTGGCACCACCGGC displayed a sensor-assay potency score (higher = more potent) of -1.68.

ATCCCTGCCATCCTCATGCTGG gave a sensor-assay potency score (higher = more potent) of -1.09.

As to TTTGAGCCCAAAACCCAGGGTG, the sensor-assay potency score (higher = more potent) is -0.556.

In turn, TCGGGTTCCGCCTCCTCCGAGG had a sensor-assay potency score (higher = more potent) of -1.19.

TCACTGGCTGCTTCTGTAGGTC came in with a sensor-assay potency score (higher = more potent) of -0.833.

As to TTGAGCCCAAAACCCAGGGTGG, the sensor-assay potency score (higher = more potent) is -1.3.

The target of a further assay is ZNF214. Described as above. The note with it: shRNA.
In turn, TATACAAGTCTGATCTCTGAGA gave a sensor-assay potency score (higher = more potent) of -0.855.

In the case of TTTTATAGAATTTCTCTTCTGT, the sensor-assay potency score (higher = more potent) is 1.04.

Turning to TTGGATGTCTATACAAGTCTGA, the sensor-assay potency score (higher = more potent) came out at 0.602.

Take TTATAGAATTTCTCTTCTGTGT: the sensor-assay potency score (higher = more potent) was -0.222.

With TCTTTGATGAGTGTGAAGCTTT, the sensor-assay potency score (higher = more potent) is -0.426.

Sequence TAAACTTTGATTAAAGCTGTTA came in with a sensor-assay potency score (higher = more potent) of -0.478.

In turn, TCTACTGACATGACATTTGTGT displayed a sensor-assay potency score (higher = more potent) of 0.423.

For the sequence TTAACCATTCCTGACACTGGGA, the sensor-assay potency score (higher = more potent) was -0.384.

With TAGAACTGTGACTAAAACCCTT, the sensor-assay potency score (higher = more potent) is -0.352.

TGAGCTGTGACTAAAGTCCTTT showed a sensor-assay potency score (higher = more potent) of -0.611.

In turn, TCTTGTGGAAAACACACCGTGA displayed a sensor-assay potency score (higher = more potent) of -0.342.

Take TCTGATGAAAGTGAACTCCGGA: the sensor-assay potency score (higher = more potent) is 0.913.

The next assay addresses ZNF219. The description is as above. The note with it: shRNA.
In turn, TTGCCTTTGCAGTAGGGGCAAC showed a sensor-assay potency score (higher = more potent) of -1.2.

In turn, TAGTAGCGCGCGCTCTTCCAAC yielded a sensor-assay potency score (higher = more potent) of -1.67.

As for TAGAGTTGAAGCGGAAGCGCTT, the sensor-assay potency score (higher = more potent) was -0.695.
